Data on 45 compounds can be found in PubChem BioAssay (NCATS).

Test [1] can be described thus: Primary qHTS for inhibitors of nuclear receptor binding SET domain protein 2 (NSD2) in an isogenic RCH-ACV NSD2 p.E1099K mutant (9B) (AID 1645876). A general note: Quantitative high-throughput screening tests each substance at several concentrations.
Test [2] can be described thus: Primary qHTS for inhibitors of nuclear receptor binding SET domain protein 2 (NSD2) in an RCH-ACV wild type WT cells (2C) (AID 1645877).

Values joined by “and” are separate entries in the source; they are usually repeats but may differ in a detail not shown here. Equal values may be shown once. Records with an inconclusive call do not appear. A number with no mark means an inactive call. Active and inactive are the calls of the source. The call rests on the fitted dose curve; in most records, active means well fitted curve in the direction sought with a large enough effect; inconclusive means small, poorly fitted or top-dose-only effect, or another doubt; inactive means no such curve, though single readings can be large; an effect the other way counts as inactive or inconclusive.
Further: nearly all actives have a fitted effect of over 70% in size.
On the % scale 0 is the no-effect control and ±100 the full control effect; potency means the concentration at half of the fitted maximal effect.

As for `O=C(/C=C/c1ccc(O)cc1)N[C@@H](Cc1ccc(O)cc1)C(=O)O`, the Potency result in test [1] and in test [2] was “inactive” throughout.

On to `O=C(O)c1cn(C2CC2)c2cc(N3C[C@@H]4C[C@H]3CN4)c(F)cc2c1=O`, for which the Potency entry in test [1] and in test [2] was “inactive” in each case.

For the compound `C[C@@H]1O[C@@H](O[C@@H]2[C@@H](O)[C@H](O[C@H]3[C@H](O[C@H]4CC[C@@]5(C)C(CC[C@]6(C)C5CC=C5[C@@H]7CC(C)(C)CC[C@]7(C(=O)O[C@@H]7O[C@H](CO)[C@@H](O)[C@H](O)[C@H]7O[C@@H]7O[C@@H](C)[C@H](O[C@@H]8O[C@@H](C)[C@H](O)[C@@H](O)[C@H]8O)[C@@H](O)[C@H]7O)CC[C@]56C)[C@@]4(C)CO)O[C@H](C(=O)O)[C@@H](O)[C@@H]3O)O[C@H](CO)[C@H]2O)[C@H](O)[C@H](O)[C@H]1O` (stereo not given in full), the activity change, negative = viability loss in test [1] was -0.268% [at 9.23 µM]. The activity change, negative = cell killing in test [2] is -3.64% [at 9.23 µM].

As for `C=C(C(=O)O)C1CCC2(C)CCC(O)C(=C)C2C1` (stereo not given), the Potency entry in test [1] and in test [2] was “inactive” throughout.

In the case of `C[C@@H]1O[C@@H](O[C@H]2[C@H](O)[C@@H](O)[C@H](OC3CCC4(C)C5CCC(C)(C(CO)OC6OC(CO)C(O)C(O)C6O)CC5=CCC4C3(C)C)O[C@@H]2CO)[C@H](O)[C@H](O)[C@H]1O` (stereo not given in full), the Potency entry in test [1] and in test [2] was “inactive” throughout.

With `CCC(=O)O[C@H]1C(C)(C)[C@H]([C@@H](O)C(=O)OC)[C@]2(C)C(=O)[C@@]1(O)[C@H]1O[C@]13C1CC(=O)O[C@@H](c4ccoc4)[C@]1(C)CCC32` (stereo not given in full), the Potency result in test [1] and in test [2] was “inactive” in each case.

For the compound `C=C(CCC1=C(C)[C@H]2[C@H](CC3[C@@H]4CC=C5C[C@@H](O)C[C@@H](O)[C@]5(C)C4[C@H](O)C[C@@]32C)O1)CO[C@@H]1O[C@H](CO)[C@@H](O)[C@H](O)[C@H]1O` (stereo not given in full), the Potency in test [1] is 483 nM (active); in test [2] it was 963 nM (active).

For the compound `CC(=O)c1cc2c(cc1O)OC(C)(C)C=C2`, the Potency result in test [1] and in test [2] was “inactive” throughout.

With `Nc1nc2c(c(=O)[nH]1)C[C@@H](CCc1ccc(C(=O)N[C@@H](CCC(=O)O)C(=O)O)cc1)CN2`, the Potency in test [1] was 11.5 nM (active); in test [2], 9.2 nM (active).

For the compound `C=C1[C@@H]2CC[C@@H]3[C@@](CCC4C(C(=O)O)(C(=O)O)C[C@@H](O[C@@H]5O[C@H](CO)[C@@H](O)[C@H](O)[C@H]5OC(=O)CC(C)C)C[C@]43C)(C2)[C@H]1O` (stereo not given in full), the Potency result in test [1] and in test [2] was “inactive” in each case.

Consider `CC1(C)CC[C@]2(C(=O)O[C@@H]3O[C@H](CO[C@@H]4O[C@H](CO)[C@@H](O)[C@H](O)[C@H]4O[C@@H]4O[C@H](CO)[C@H](O)[C@H](O)[C@H]4O)[C@@H](O)[C@H](O[C@@H]4O[C@H](CO)[C@@H](O)[C@H](O)[C@H]4O)[C@H]3O)CC[C@]3(C)C(=CCC4[C@@]5(C)CC[C@H](O[C@@H]6OC[C@@H](O)[C@H](O)[C@H]6O)[C@@](C)(C(=O)O)C5CC[C@]43C)[C@@H]2C1` (stereo not given in full), for which the activity change, negative = viability loss in test [1] was -8.77% [at 9.23 µM]. Moreover, the activity change, negative = cell killing in test [2] was -8.76% [at 9.23 µM].

For the compound `CC1(C)CC[C@]2(C(=O)O)[C@H](O)C[C@]3(C)C(=CCC4[C@@]5(C)CC[C@H](O[C@@H]6O[C@H](CO[C@@H]7OC[C@H](O)[C@H](O)[C@H]7O[C@@H]7OC[C@@H](O)[C@H](O)[C@H]7O)[C@@H](O)[C@H](O)[C@H]6O[C@@H]6O[C@H](CO)[C@@H](O)[C@H](O)[C@H]6O)C(C)(C)C5CC[C@]43C)[C@@H]2C1` (stereo not given in full), the activity change, negative = viability loss in test [1] is -4.67% [at 9.23 µM]. For the same compound, the activity change, negative = cell killing in test [2] was -6.47% [at 9.23 µM].

On to `Cc1c(C(=O)N2CCOc3ccc(-c4ccc(N)nc4)cc3C2)ccc(S(C)(=O)=O)c1F`, for which the Potency in test [1] is 817 nM (active) and 1.32 µM (active); in test [2] it was 1.83 µM (active) and 3.32 µM (active).

Turning to `CC(=O)/C=C/[C@H]1[C@](C)(O)[C@@H](O)[C@H](OC(C)=O)C2C(C)(C)CCC[C@@]21C` (stereo not given in full), the Potency entry in test [1] and in test [2] was “inactive” throughout.

Consider `CC1(C)CC2=C3C=CC4C5(C)CCC(O)C(C)(C)C5CCC4(C)C3(C)CCC2(C)C(O)C1` (stereo not given), for which the Potency result in test [1] and in test [2] was “inactive” throughout.

Regarding `CC1=CC(=O)CC2C1(O)CCC(C)C21CC(c2ccoc2)OC1=O` (stereo not given), the Potency result in test [1] and in test [2] was “inactive” each time.

On to `CC1(C)CC2C=C(C(=O)O)C3COC(=O)C(O)(CO)C23C1` (stereo not given), for which the Potency entry in test [1] and in test [2] was “inactive” throughout.

As to `COc1cc(OC)c(/C=C/S(=O)(=O)Cc2ccc(OC)c(NCC(=O)O)c2)c(OC)c1`, the Potency was 57.8 nM (active) and 59 nM (active) in test [1]; 51.5 nM (active) and 46.8 nM (active) in test [2].

Turning to `C=C1CCC2C(C)(COC(C)=O)CCCC2(C)C1CCC(C)CC(=O)O` (stereo not given), the Potency entry in test [1] and in test [2] was “inactive” throughout.

`OC[C@H]1O[C@@H](O[C@H]2[C@H](OCCc3ccccc3)O[C@H](CO)[C@@H](O)[C@@H]2O)[C@H](O)[C@@H](O)[C@@H]1O`: the Potency entry in test [1] and in test [2] was “inactive” in each case.

With `COc1ccc(CC2C(=O)NC(C)C(=O)N(C)C3Cc4ccc(cc4)Oc4cc(ccc4OC4OC(CO)C(O)C(O)C4O)CC(C(=O)NC(C)C(=O)NC(C)C(=O)N2C)N(C)C3=O)cc1` (stereo not given), the Potency was 13.8 nM (active) in test [1] and 9.7 nM (active) in test [2].

For `CC(=O)C1=CCC2C3CCC4CC(O[C@@H]5O[C@H](CO)[C@@H](O[C@@H]6O[C@@H](C)[C@H](O)[C@@H](O)[C@H]6O)[C@H](O)[C@H]5O[C@@H]5O[C@H](CO)[C@@H](O)[C@H](O)[C@H]5O)CCC4(C)C3CCC12C` (stereo not given in full), the Potency result in test [1] and in test [2] was “inactive” each time.

`NC(=O)[C@H]1CCS[C@@H]2C[C@]3(CCCN3C(=O)Cc3ccc(NC(=O)COc4ccc(Cl)cc4Cl)cc3)C(=O)N12`: the Potency in test [1] was 7420 nM (active); in test [2] it was 5250 nM (active).

Take `CC1=CCC(C(C)(C)O[C@@H]2O[C@H](CO[C@@H]3O[C@@H](C)[C@H](O)[C@@H](O)[C@H]3O)[C@@H](O)[C@H](O)[C@H]2O)CC1` (stereo not given in full): the Potency entry in test [1] and in test [2] was “inactive” each time.

With `CC(=O)O[C@@](C)(C(=O)/C=C/C(C)(C)O)[C@H]1[C@H](O)C[C@@]2(C)[C@@H]3CC=C4[C@@H](C=C(O)C(=O)C4(C)C)[C@]3(C)C(=O)C[C@]12C`, the Potency in test [1] is 502 nM (active); in test [2] it was 282 nM (active).

`C[C@@H]1O[C@@H](O[C@@H]2[C@@H](O)[C@H](O[C@H]3CC[C@@]4(C)C(CC[C@]5(C)C4CC=C4[C@@H]6CC(C)(C)CC[C@]6(C(=O)O[C@@H]6O[C@H](CO)[C@@H](O)[C@H](O)[C@H]6O)CC[C@]45C)C3(C)C)O[C@H](C(=O)O)[C@H]2O)[C@H](O)[C@H](O)[C@H]1O` (stereo not given in full): the activity change, negative = viability loss in test [1] is -9.85% [at 9.23 µM]. In addition, the activity change, negative = cell killing in test [2] is -14.9% [at 9.23 µM].

In the case of `OC[C@H]1O[C@@H](Oc2cc(O)c3c(c2)O[C@@H](c2ccc(O)cc2)[C@H](O)C3)[C@H](O)[C@@H](O)[C@@H]1O`, the Potency entry in test [1] and in test [2] was “inactive” throughout.

On to `OCC(CO[C@@H]1O[C@H](CO)[C@@H](O)[C@H](O)[C@H]1O)c1ccc2c(c1)OCO2` (stereo not given in full), for which the Potency entry in test [1] and in test [2] was “inactive” each time.

On to `C=C1CCC2C(C)(C(=O)OC)CCCC2(C)C1CCC(C)CC(=O)O` (stereo not given), for which the Potency entry in test [1] and in test [2] was “inactive” throughout.

With `CC1=C(COC2OC(CO)C(O)C(O)C2O)C(C(CO)C(=O)O)CC1` (stereo not given), the Potency entry in test [1] and in test [2] was “inactive” in each case.

For the compound `CC(C)CC1NC(=O)C2CC3(O)c4ccccc4NC3N2C1=O` (stereo not given), the Potency entry in test [1] and in test [2] was “inactive” each time.

On to `CC(=O)O[C@H]1C[C@@](O)(C(C)C)C2[C@@H](OC(=O)c3ccc(O)cc3)C[C@@]3(C)O[C@H]3C[C@]21C` (stereo not given in full), for which the Potency entry in test [1] and in test [2] was “inactive” each time.

For the compound `OC[C@H]1O[C@@H](OC(CCCCc2ccc(O)cc2)CCc2ccc(O)cc2)[C@H](O)[C@@H](O)[C@@H]1O` (stereo not given in full), the Potency result in test [1] and in test [2] was “inactive” in each case.

For the compound `O=C(CC1C(=O)Nc2ccccc21)OC[C@H]1O[C@@H](OCCc2ccc(O)cc2)[C@H](O)[C@@H](O)[C@@H]1O` (stereo not given in full), the Potency entry in test [1] and in test [2] was “inactive” each time.

With `C/C1=C\[C@H]2OC(=O)[C@@H](C)[C@@H]2CC/C(C(=O)O)=C/CC1`, the Potency entry in test [1] and in test [2] was “inactive” throughout.

Consider `CC(O)/C=C/C1(O)C(C)C(O[C@@H]2O[C@H](CO)[C@@H](O)[C@H](O)[C@H]2O)C(O)CC1(C)C` (stereo not given in full), for which the Potency entry in test [1] and in test [2] was “inactive” in each case.

With `COc1ccc(/C=C/C(=O)O[C@@H]2[C@@H](O)[C@H](C)O[C@@H](O[C@H]3[C@@H]4C=CO[C@@H](O[C@H]5O[C@@H](CO)[C@H](O)[C@@H](O)[C@@H]5O)[C@@H]4[C@@]4(CO)O[C@@H]34)[C@@H]2OC(C)=O)cc1`, the Potency result in test [1] and in test [2] was “inactive” each time.

As to `C/C1=C\CCC(C)CCO[C@@H]2O[C@H](CO[C@@H]3OC[C@H](O)[C@H](O)[C@H]3OC1=O)[C@@H](O)[C@H](O)[C@H]2O` (stereo not given in full), the Potency entry in test [1] and in test [2] was “inactive” each time.

As for `C/C=C1\[C@H](OC2OC(COC3OC(CO)C(O)C(O)C3O)C(O)C(O)C2O)OC=C(C(=O)OC)[C@H]1CC(=O)OCCc1ccc(O)cc1` (stereo not given in full), the Potency entry in test [1] and in test [2] was “inactive” in each case.

Regarding `CC1(C)CC[C@]2(C(=O)OC3OC(CO)C(O)C(O)C3O)CC[C@]3(C)C(=CCC4[C@@]5(C)CC[C@H](OC6OC(C(=O)O)C(O)C(OC7OC(CO)C(O)C(O)C7O)C6O)C(C)(C)C5CC[C@]43C)C2C1` (stereo not given in full), in test [1], the activity change, negative = viability loss was -3.97% [at 9.23 µM]. Also, the activity change, negative = cell killing in test [2] is -7.21% [at 9.23 µM].

Consider `COc1cc(-c2ncn(/C=C\C(=O)OC(C)C)n2)cc(C(F)(F)F)c1`, for which the Potency in test [1] and in test [2] was 129 nM (active) throughout.

As to `CC1CC[C@]2(C(=O)O)CC[C@]3(C(=O)O)C(=CCC4[C@@]5(C)CC[C@H](O[C@@H]6O[C@H](CO)[C@@H](O)[C@H](O)[C@H]6O)C(C)(C)C5CC[C@]43C)C2C1C` (stereo not given in full), the Potency result in test [1] and in test [2] was “inactive” in each case.

Turning to `CC(=O)c1c(O)cc(O[C@@H]2O[C@H](CO)[C@@H](O)[C@H](O)[C@H]2O)cc1O`, the Potency entry in test [1] and in test [2] was “inactive” throughout.

Take `CCC(O)C(C)C1CCC(C(C)C(=O)O)O1` (stereo not given): the Potency result in test [1] and in test [2] was “inactive” each time.

Regarding `O=C(c1ccc(/C=C/c2n[nH]c3ccccc23)cc1)N1CCNCC1`, the Potency in test [1] is 649 nM (active) and 2.63 µM (active); in test [2], 515 nM (active) and 1.86 µM (active).
